Our source for the growth values is PubChem BioAssay (NCI).

Structures are written as SMILES. Compounds without any hit were thinned out: in the full panel of roughly 83,000, 20% have a hit.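 Note: values are percent growth. 100 is the growth of untreated cells, values between 100 and 0 indicate rising inhibition; between -100 and 0 indicates cell death.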 A number with no mark means an inactive call. Active and inactive are the calls of the source. The calls were made as follows: active = growth percent below 10; inactive = the rest.

For this assay, the system named is A549/ATCC NSCLC. Nature of the assay: NCI-60 one-dose screen, 48 h (100 = growth as untreated, 0 = no growth, -100 = all killed). Conditions: 10 µM unless noted.
In the case of `COc1ccc(-c2nnc(SCC(=O)Nc3ccc(C(=O)/C=C/c4cc(OC)c(OC)c(OC)c4)cc3)n2-c2ccccc2)cc1OC`, the growth was -28.4% [100 µM] (active).

As for `COc1ccc2cn3c4ccc(O)cc4[nH]c(=O)c3c2c1`, the growth was 19.3%.

As for `COc1ccc(/C=N/c2cc(C(C)(C)C)nn2-c2ccccc2)cc1`, the growth is 101%.

On to `CCCCCCCCCCC1OC(C)CC(C)O1` (configuration not stated), for which the growth is 98.7%.

In the case of `S=C(N/N=C/c1cc(Cl)cc(Cl)c1)NC12CC3CC(CC(C3)C1)C2`, the growth was 45%.

Take `CCOC1=C(Cl)C(=O)C(OCC)=C(Cl)C1=O`: the growth is 108%.

As for `COC(=O)/C=C1/CCCCC1(C)C(=O)OC` (configuration not stated), the growth is 101%.

In the case of `CCCCCCCCCCC(C[N+](C)(C)C/C=C/c1ccccc1)C(O)c1ccccc1` (configuration not stated), the growth is 54.5%.

Take `C=CC1CN2CCC1CC2C(O)c1ccnc2ccc(OC)cc12` (configuration not stated): the growth is 97.3%.

Take `CC(=O)c1ccc2c(c1)c1ccccc1n2C`: the growth is 96.9%.

`CC(=O)Nc1nc(C)c(C(=O)NNS(=O)(=O)c2ccccc2)s1`: the growth is 103%.

Turning to `Cc1cc2cn3c4ccc(O)cc4nc(N)c3c2cc1C`, the growth was 8.84% (active).

Regarding `COc1cc(-c2nn(-c3ccc(NC(=O)Nc4ccc(Cl)c(Cl)c4)cc3)cc2-c2ccncc2)ccc1Cl`, the growth was 25.8%.

`CCOC(=O)c1sc(NS(=O)(=O)c2ccccc2)nc1C`: the growth is 103%.

In the case of `Clc1ccc(I)c2ccccc12`, the growth was 108%.

Regarding `N#Cc1c2cccnc2c2nnc3cc(Cl)c(Cl)cc3n12`, the growth was 83%.

With `COc1ccc(C(=O)NCCNc2nccc(-c3c(-c4ccc(F)cc4)nc4sccn34)n2)cc1`, the growth is 34%.
